D1 antagonist – blocks dopamine activation of the human D1 receptor; P21728; HEK293 TREx D1 cells, calcium flux, dopamine EC80; hits give low values; activity change, negative = inhibition, % at 10 µM; 360,000 tested, 3.2% active; in the data active = activity change below about -30%; note: % is set by controls: 0 for no effect and ±100 for the full control effect
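Allosteric or orthosteric antagonism assessed as attenuation of the calcium response to EC80 dopamine, added 180 s after compound, in induced HEK293 Trex D1 cells loaded with no-wash calcium dye.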
TRHR PAM – allosterically enhances the human TRH receptor. AID 493056. 360,000 tested, 0.66% active. P34981. TRHR cells, fluo-8 calcium fluorescence, EC20 TRH enhancement. enhancement, % at 2 µM; in the data active = enhancement above about 30%; note: 0% is about no effect
Target sequence (P34981 whole entry, looked up): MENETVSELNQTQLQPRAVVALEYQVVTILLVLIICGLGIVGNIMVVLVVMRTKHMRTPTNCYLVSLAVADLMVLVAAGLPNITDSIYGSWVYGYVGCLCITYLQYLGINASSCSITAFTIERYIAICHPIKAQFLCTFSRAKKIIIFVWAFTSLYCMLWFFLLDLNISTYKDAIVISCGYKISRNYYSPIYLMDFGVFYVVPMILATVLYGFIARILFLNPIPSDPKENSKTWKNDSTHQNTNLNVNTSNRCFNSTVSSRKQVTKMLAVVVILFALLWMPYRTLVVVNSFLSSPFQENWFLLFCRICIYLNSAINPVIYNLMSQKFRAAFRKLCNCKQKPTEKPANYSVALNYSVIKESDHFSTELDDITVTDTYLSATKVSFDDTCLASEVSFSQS
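Enhancer read-out: after compound pinning and an initial kinetic agonist-mode read, an EC20 of TRH (10 nM final) was injected and fluo-8 calcium signal (Ex 480/Em 530) followed at 1 s/cycle for 100 cycles in TRHR-expressing cells.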
TRHR ag – TRH receptor (human) agonism. activation, % at 2 µM. TRHR cells, calcium flux fluo-8, FDSS agonist mode. 360,000 tested, 0.18% active. P34981; note: 0% is about no effect
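In this calcium-flux screen, cells bearing human TRHR are dye-loaded with fluo-8, baselined for 10 cycles, then exposed to library compounds; positive kinetic calcium responses during the agonist phase mark hits, with TRH as control.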
D1 agonist – activates the human D1 dopamine receptor; P21728; HEK293 T-REx D1 cells, calcium flux, agonist mode; activation, % at 2 µM; 360,000 tested, 1% active; AID 504660; note: 0% is about no effect
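Agonism was scored from calcium flux recorded over 180 s (1 read/s) after pintool compound addition, following a 10-cycle baseline. Cells were inducible force-coupled HEK293 TREx D1, plated overnight at 30 C and loaded with no-wash calcium dye.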
D1 PAM – human D1 dopamine receptor positive modulation. HEK293 TREx D1 cells, calcium flux, dopamine EC20 potentiation. AID 504651. potentiation, % at 10 µM. P21728. 360,000 tested, 0.036% active; in the data active = potentiation above about 30%; note: 0% is about no effect
* marks the source's active call; other numbers are inactive results; ! = not confirmed by another sample. This is a sample that favours compounds with a hit; in the whole collection about 4.6% have one here. Cut-off read from the data, not from the text of the source, unless noted: active = activation above about 30%; inactive = the rest.

What do the screens show for `COc1ccc(CNC(=O)CN(C)S(=O)(=O)c2ccc3c(c2)c(=O)n(C)c(=O)n3C)cc1`?
D1 antagonist: -2.6; TRHR PAM: -0.1; TRHR ag: -0.3; D1 agonist: 1.6; D1 PAM: -3.1

Results for CN(C)S(=O)(=O)c1ccc(Cl)c(NC(=O)COC(=O)CCC(=O)c2cccs2)c1 ?
D1 antagonist: -6.1; TRHR PAM: -3.1; TRHR ag: -0.3; D1 agonist: 6.5; D1 PAM: -6.4

How did O=C(COc1nsnc1N1CCOCC1)N/N=C/c1ccccc1O do in these assays?
D1 antagonist: -3.1; TRHR PAM: 31.9*; TRHR ag: 1.6; D1 agonist: 11.1; D1 PAM: -5.0

Results for N#Cc1cc(C(=O)c2ccccc2O)cn(-c2nccs2)c1=O ?
D1 antagonist: 44.3; TRHR PAM: 30.3*; TRHR ag: 292.2*; D1 agonist: 553.4*; D1 PAM: 18.4

Results for Cc1ccc(C)[n+](CC(=O)c2ccc(-c3ccccc3)cc2)c1 ?
D1 antagonist: 1.7; TRHR PAM: -2.5; TRHR ag: 0.5; D1 agonist: 2.0; D1 PAM: -1.3

How did CN(C)c1ccc(C2(c3ccc(N(C)C)cc3)OC(=O)c3cc(N)ccc32)cc1 do in these assays?
D1 antagonist: 2.0; TRHR PAM: 9.9; TRHR ag: 0.4; D1 agonist: 3.0; D1 PAM: -2.0

What do the screens show for `CCOC(=O)c1c(C)[nH]c(C(C)=O)c1C`?
D1 antagonist: -23.5; TRHR PAM: 4.4; TRHR ag: 0.8; D1 agonist: 0.8; D1 PAM: 4.6

Results for O=[N+]([O-])c1ccc(-c2ccc(/C=N/Nc3nc(N4CCCCC4)nc(N4CCCCC4)n3)o2)cc1 ?
D1 antagonist: -2.1; TRHR PAM: 0.7; TRHR ag: 14.0; D1 agonist: 46.8*; D1 PAM: -2.2

How did Cc1ccc(Cn2c(=O)n(CCc3ccccc3)c(=O)c3c(C)c(C)sc32)cc1 do in these assays?
D1 antagonist: -0.9; TRHR PAM: 8.3; TRHR ag: 1.5; D1 agonist: -1.1; D1 PAM: 2.4

How did CNC(=S)N(C)/N=C1/C(=O)N(Cc2c(Cl)cccc2Cl)c2ccccc21 do in these assays?
D1 antagonist: -34.3*; TRHR PAM: -10.3; TRHR ag: -1.5; D1 agonist: 6.1; D1 PAM: -3.6

What do the screens show for `CNC(=S)N1N=C(c2ccc(C)cc2)CC1c1ccc(OC)cc1` (configuration not stated)?
D1 antagonist: -40.3*; TRHR PAM: 9.1; TRHR ag: -0.2; D1 agonist: -0.9; D1 PAM: -1.3

How did Cn1c(=O)c(NCCc2ccccc2)c2c3c(cccc31)C(=O)c1ccccc1-2 do in these assays?
D1 antagonist: -77.6*; TRHR PAM: -18.3; TRHR ag: 175.4*; D1 agonist: 393.8*; D1 PAM: -5.0

How did CC(=O)Nc1cccc(NC(=O)Cn2cnc3c(oc4ccccc43)c2=O)c1 do in these assays?
D1 antagonist: -5.3; TRHR PAM: -3.5; TRHR ag: -0.2; D1 agonist: 7.1; D1 PAM: -2.9

How did COC(=O)c1cc2oc3ccccc3c2n1Cc1nc(-c2cccc(C)c2)oc1C do in these assays?
D1 antagonist: 12.5; TRHR PAM: -3.0; TRHR ag: -0.1; D1 agonist: 0.5; D1 PAM: -4.7

How did COc1cccc(C(=O)NCCS(=O)(=O)NCc2ccccn2)c1 do in these assays?
D1 antagonist: 8.9; TRHR PAM: -1.7; TRHR ag: -0.2; D1 agonist: -0.3; D1 PAM: -3.8

Results for O=[N+]([O-])c1ccc(-c2ccc(/C=N/c3c(-c4ccco4)nc4ccccn34)o2)c(Cl)c1 ?
D1 antagonist: -11.2; TRHR PAM: 2.7; TRHR ag: -0.1; D1 agonist: 0.5; D1 PAM: -1.7

How did CCC(=O)Nc1ccc(N2CCN(Cc3ccccc3)CC2)cc1 do in these assays?
D1 antagonist: -12.8; TRHR PAM: -1.7; TRHR ag: 0.4; D1 agonist: 1.8; D1 PAM: -1.9

Results for CCCC(=O)N1CCN(c2ccc(NC(=O)c3ccc(Br)o3)cc2)CC1 ?
D1 antagonist: -43.0*; TRHR PAM: 1.6; TRHR ag: -0.2; D1 agonist: 0.2; D1 PAM: -7.2

What do the screens show for `Cc1ccc2cc(CN(Cc3nnnn3Cc3ccco3)CC3CCCO3)c(=O)[nH]c2c1C` (configuration not stated)?
D1 antagonist: -35.2*; TRHR PAM: -1.6; TRHR ag: 0.3; D1 agonist: -1.7; D1 PAM: 0.0

Results for O=C(Nc1ccc(F)c(Cl)c1)C1CCN(S(=O)(=O)c2ccc3c(c2)CCCN3C(=O)C2CCC2)CC1 ?
D1 antagonist: -15.5; TRHR PAM: -1.4; TRHR ag: 0.2; D1 agonist: 1.3; D1 PAM: -5.0

How did CC1=C(C(=O)Nc2ccccc2C)C(c2cccs2)n2nc(SCc3ccccc3)nc2N1 (configuration not stated) do in these assays?
D1 antagonist: -8.2; TRHR PAM: 5.1; TRHR ag: 0.5; D1 agonist: 7.1; D1 PAM: 0.2

How did CCNc1cccc2c1C(=O)N(C)C2=O do in these assays?
D1 antagonist: 11.4; TRHR PAM: 0.4; TRHR ag: 8.2; D1 agonist: 20.1; D1 PAM: 7.9

What do the screens show for `CCN(CC)CCNC(=O)c1cc(-c2ccc(Br)s2)nc2ccccc12`?
D1 antagonist: -4.6; TRHR PAM: -5.2; TRHR ag: 2.5; D1 agonist: 33.8*!; D1 PAM: -0.8

How did Cc1cc(=O)[nH]c2c(C)cc(S(=O)(=O)NCc3ccccc3)cc12 do in these assays?
D1 antagonist: -39.3*; TRHR PAM: -6.4; TRHR ag: 1.1; D1 agonist: 3.4; D1 PAM: -2.6

Results for Cc1ccc(N2CC(C(=O)Nc3nc4ccc(S(C)(=O)=O)cc4s3)CC2=O)cc1C (configuration not stated) ?
D1 antagonist: 3.8; TRHR PAM: -3.0; TRHR ag: -0.1; D1 agonist: 1.4; D1 PAM: -2.7

How did Cc1ccc(S(=O)(=O)c2cn(CC(=O)Nc3ccc(F)cc3)c3cc4c(cc3c2=O)OCO4)cc1 do in these assays?
D1 antagonist: -1.6; TRHR PAM: 0.0; TRHR ag: 1.1; D1 agonist: 1.3; D1 PAM: -2.9

Results for CCCCCOc1ccc(CSC(=N)N)cc1[N+](=O)[O-] ?
D1 antagonist: 35.0; TRHR PAM: 9.0; TRHR ag: 4.5; D1 agonist: 55.9*; D1 PAM: -0.8

What do the screens show for `CC(=O)Nc1ccc(CC(=O)O)cc1`?
D1 antagonist: -4.4; TRHR PAM: -3.4; TRHR ag: 0.0; D1 agonist: 47.2*; D1 PAM: -0.1

Results for CC(C)(C)c1ccc(C2SCC(=O)N2c2cccc(C(=O)O)c2)cc1 (configuration not stated) ?
D1 antagonist: -33.4*; TRHR PAM: -3.8; TRHR ag: 0.0; D1 agonist: 2.5; D1 PAM: -6.8

Compound activity as filed in PubChem BioAssay.
